Activity calls are given as the source filed them.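 The calls were made as follows: active = cell survival after UV exposure 2 SD above solvent-only control wells at 10 µM, confirmed on one or two repeats; inactive = the rest.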

The test can be described thus: protection of CHO cells from pyrene-fatty acid UV killing, primary screen, phospholipid biosynthesis inhibitor project, ZR-82 cells, Analyticon library, screen 2 (AID 1347383).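 Also: survival reflects blocked phospholipid synthesis cutting uptake of the phototoxic fatty acid; compound and fatty acid exposure 3 h then viability read next day.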 Particulars: ZR-82 CHO cells, CellTiter Blue, at 10 µM, peroxisome-deficient CHO-K1 variant, with DGAT-1, DGAT-2 and ACAT inhibitors. Background: Alamar Blue is a resazurin reagent that responds to reducing activity.
On to `CO[C@@H]1[C@H](OC(=O)/C=C/C(O)C(C)O)CC[C@]2(CO2)[C@H]1[C@@]1(C)O[C@@H]1CC=C(C)C` (some centres undefined), for which the compound was classed as inactive.

Regarding `CC(C)=CCCC(C)(O)C1CC[C@]2(C)C1CC[C@@H]1[C@@]3(C)CCC(=O)C(C)(C)[C@@H]3CC[C@]12C` (some centres undefined), the outcome was inactive.

Regarding `C[C@]1(C=O)[C@H]2CC[C@]3(C)O[C@@]14C(=O)c1cc(O)ccc1C(=O)C4=C[C@@H]23`, the result was inactive.

As to `CCCCCCCCCC(O)CC(CC(CC1CC=CC(=O)O1)OC(C)=O)OC(C)=O` (centres undefined), the call was inactive.

For `CO[C@H]1c2cc(C(C)C)c(O)c(O)c2[C@@]23CCCC(C)(C)C2[C@@H]1OC3=O` (some centres undefined), the compound was called inactive.

For the compound `COc1ccc(-c2coc3cc(O[C@@H]4O[C@H](CO)[C@@H](O)[C@H](O)[C@H]4O)ccc3c2=O)cc1`, the call was inactive.

As to `CC(C)=CCC/C(C)=C/CC(O)/C(C)=C/Cc1cc(C(=O)O)ccc1O` (centres undefined), the compound was called inactive.

On to `COC1=CC(=O)CC(C)C12Oc1cc(OC)cc(O)c1C2=O` (centres undefined), for which the result was inactive.

For the compound `C/C=C(/C)C(=O)O[C@H]1CC(C)=C[C@@H](O)[C@]2(C)[C@@H]1[C@](O)(C(C)C)C[C@H]2OC(=O)/C(C)=C\C`, the result was inactive.

As to `O=C(CCc1ccc(O)c(O)c1)CCC(O)Cc1ccc(O)c(O)c1` (centres undefined), the compound was called inactive.

Turning to `CC[C@H](C)/C=C(C)/C=C/C1=CC2=CC(=O)[C@]3(C)OC(=O)[C@@H](C(C)=O)[C@@H]3C2=CO1`, the compound was classed as inactive.

Turning to `CSCC1OC(n2cnc3c(=O)[nH]cnc32)C(O)C1O` (centres undefined), the call was inactive.

As for `C=C1C=CC(C(C)C)CCC(=C)C(O)CC1` (centres undefined), the call was inactive.

As for `CC(=O)O[C@H]1CC2C(COC(=O)CC(C)C)=CO[C@@H](OC(=O)CC(C)C)C2[C@@]12CO2` (some centres undefined), the outcome was inactive.

(Values after PubChem BioAssay AID1347383 (Zoeller Lab, School of Medicine, Boston University, 2020).)
